This is an account of results in PubChem BioAssay AID1626 (SRMLSC, 2009).

The structures appear in SMILES notation. Where “and” joins values, the source holds several entries; their conditions need not be identical. Identical values can stand only once. Among all 220,000 compounds or so, about 2,000 (0.91%) were called active. Roughly 2% stayed inconclusive and do not appear here. The list is a sample of the results. Results with a measured potency or affinity are listed apart. Values without a mark were called inactive. Cut-off read from the data, not from the text of the source: inconclusive = inhibition above about 80% without an active follow-up result; inactive = below that; test concentration not stated here.

The experiment can be described thus: M. tuberculosis H37Rv growth inhibitors, H37Rv strain (AID 1626).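 Note: bacteria incubated seven days before Alamar blue readout; 0% = bacteria only wells and 100% = bacteria with antibiotic wells.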 The conditions noted are these: hits give high values, concentration not given here.
As to `CCOc1ccccc1NC(=O)CN1C(=O)CSC(C)C1=O` (centres undefined), the inhibition was 2.75%.
With `CNC(=S)N1N=C(c2ccc(C)cc2)CC1c1ccc(OC)cc1` (centres undefined), the inhibition is 3.11%.
To `COC(=O)c1cn(C(=O)/C=C/c2ccc(OC)c(OC)c2)c2ccccc12` belongs 4.86%.
In the case of `c1ccc(Cn2c(CNc3nc4ccccc4n3CCN3CCCCC3)nc3ccccc32)cc1` it was 16.8%.
To `CCOC(=O)c1ccc(NC(=S)NNC(=O)C2(C)CC2(Cl)Cl)cc1` (centres undefined) belongs 1.27%; to `O=C1OC(c2cccs2)=N/C1=C\c1ccc(-c2cccc(Cl)c2)o1`, 4.3%.
Regarding `O=C1/C(=C/c2ccco2)SC(=S)N1c1cccnc1`, the inhibition was -3.57%.
For the compound `N=C1S/C(=C\c2ccco2)C(=O)N1c1ccc2c(c1)OCO2`, the inhibition was 3.8%.
To `CN1C(=O)C(=Cc2ccc(-c3cccc(Cl)c3)o2)C(=O)N(C)C1=O` belongs 5.04%.
To `O=S(=O)(c1cnc(Cl)c(Br)c1)N1CCN(c2ncccn2)CC1` belongs -10.8%.
In the case of `Cc1ccc(C(NC(=O)c2ccccc2)C(Cl)(Cl)Cl)cc1` (centres undefined) it was 5.19%.
Consider `CC(=O)NC(O)C(=O)c1ccccc1` (centres undefined), for which the inhibition was 3.23%.
In the case of `O=Cc1cn(CC(=O)NCC2CCCO2)c2ccccc12` (centres undefined) it was 2.23%; in that of `Cc1occc1-c1nnc(SCC(=O)NC2CCCC2)n1-c1ccccc1`, 2.16%.
To `NC(=O)CSc1ncnc2c1cnn2Cc1ccccc1` belongs -0.76%; to `CC(C)(C)C(=O)CSc1ncnc2c1cnn2-c1ccccc1`, 9.82%.
In the case of `CCOC(=O)CNC(=O)CSc1ncnc2c1cnn2-c1ccc(Cl)cc1` it was 14.2%; in that of `CC(=O)CSc1ncnc2c1cnn2-c1ccccc1`, -1.25%.
On to `CCOC(=O)Cn1cnc2c(cnn2-c2ccc(Cl)cc2)c1=O`, for which the inhibition is -3.87%.
`CCOC(=O)CC(=O)CSc1ncnc2c1cnn2-c1ccccc1`: the inhibition is -1.22%.
In the case of `CNC(=O)CSc1ncnc2c1cnn2-c1ccccc1` it was -3.44%.
In the case of `CCN(CC)C(=O)CSc1ncnc2c1cnn2Cc1ccccc1` it was -79.5%.
In the case of `COc1ccc(Cc2nnc(SCC(=O)N3CCCCC3)o2)cc1` it was 3.26%; in that of `O=C1N(Cc2cccnc2)C[C@@H]2C[C@@H](c3cccc(C(F)(F)F)c3)N3CCC[C@@]123`, 2.57%; in that of `CCCCOc1nc2ccccc2nc1C(C#N)S(=O)(=O)c1ccccc1` (centres undefined), -4.72%.
For `CN(c1ccc(OCC(=O)OCC(=O)NCc2ccco2)cc1)S(=O)(=O)c1ccc2ccccc2c1`, the inhibition was -0.25%.
To `COc1ccccc1C(=O)C1CCCN(C(=O)c2snnc2C)C1` (centres undefined) belongs -0.23%; to `Cc1ccc(SCC(=O)NCCSCc2ccccc2)cc1`, 7.41%; to `Cc1ccc(-n2ncc3c(SCC(=O)Nc4cc(C)on4)ncnc32)c(C)c1`, 0.2%.
In the case of `CCOC(=O)CNC(=O)CSc1ncnc2c1cnn2-c1ccc(C)cc1` it was -3.46%; in that of `CSc1ncnc2c1cnn2-c1ccc(C)cc1C`, 11.1%; in that of `CCOC(=O)CNC(=O)CSc1ncnc2c1cnn2-c1ccc(OC)cc1`, 14.6%.
Regarding `COCc1cc(C)nc(Nc2ccc(C)c(C)c2)c1C#N`, the inhibition was -2.04%.
To `CC1=C(C(=O)Nc2ccccc2)C(c2ccco2)NC(=O)N1` (centres undefined) belongs -10.5%.
As for `COc1cc(NC(=O)CN2C(=O)NC(C)(c3ccccc3)C2=O)c(C)cc1[N+](=O)[O-]` (centres undefined), the inhibition was 3.59%.
To `Cc1cc(C)n2c(SC/C(O)=C(\C#N)c3nc4ccccc4[nH]3)nnc2n1` belongs -3.82%; to `COc1ccc(C(=O)NCC2CCCO2)cc1OC` (centres undefined), -3.63%; to `CC(COc1ccccc1Cc1ccccc1)N1CCCCC1` (centres undefined), 1.05%.
Turning to `c1ccc(CN(CC2=NCCN2)c2ccccc2)cc1`, the inhibition was -7.61% and -7.26%.
In the case of `CCOc1cc(N2CCOCC2)c(OCC)cc1NC(=O)c1ccc2ccccc2n1` it was 7.27%; in that of `c1csc(-c2csc3nc(CN4CCOCC4)nc(NCc4ccc5c(c4)OCO5)c23)c1`, -6.15%; in that of `CN(Cc1ccccc1)c1nc(CN2CCOCC2)nc2scc(-c3ccccc3)c12`, 38.4%.
In the case of `CCNc1nc(CN2CCCCC2)nc2scc(-c3ccccc3)c12` it was 10.7%; in that of `NC(=O)C1CC(O)CN1c1nc(CN2CCOCC2)nc2scc(-c3ccccc3)c12` (centres undefined), -8.45%; in that of `CC/C(=N\Nc1ccccc1)c1c(O)n(-c2ccccc2)c(=O)[nH]c1=O`, 47.3%.
To `C[C@H](NC(=O)c1[nH]cnc1C(=O)Nc1ccc(Cl)cc1)C(=O)OC(C)(C)C` belongs 52.4%; to `Cc1cccc(NC(=O)c2nc[nH]c2C(=O)N[C@@H](C)C(=O)OC(C)(C)C)c1`, 80%; to `C[C@H](NC(=O)c1nc[nH]c1C(=O)N[C@H](C)c1ccccc1)C(=O)OCc1ccccc1`, 2.36%.
For the compound `CNC(=O)c1[nH]cnc1C(=O)N[C@@H](C)C(=O)OCc1ccccc1`, the inhibition is -1.09%.
In the case of `Cc1cccc(NC(=O)c2nc[nH]c2C(=O)N[C@@H](CC(C)C)C(=O)OC(C)(C)C)c1` it was 39%; in that of `Cc1cccc(NC(=O)c2nc[nH]c2C(=O)N[C@@H](Cc2ccccc2)C(=O)OCc2ccccc2)c1`, -0.81%.
In the case of `COc1ccccc1-n1c(SCC(=O)Nc2ccccc2C)nc(O)cc1=O` it was -5.47%; in that of `NNC(=O)[C@H]1C[C@@H]1c1ccccc1`, -1.45%; in that of `Cc1ccc(SC(C)c2nc(-c3ccncc3)no2)cc1` (centres undefined), 3.66%.
Turning to `O=C(Cc1ccc(Cl)c(Cl)c1)Nc1ccc2[nH]c(=O)[nH]c2c1`, the inhibition was -1.82%.
In the case of `Clc1ccc(C(c2ccccc2)N2CCNCC2)cc1` (centres undefined) it was 0.35%; in that of `CCOc1cc(/C=C/c2ccc3cccc([N+](=O)[O-])c3n2)ccc1O`, -4.71%.
In the case of `COc1cc(/C=C/C(=O)O)ccc1O` it was -3.73%; in that of `Cc1ccc(NC(=S)N(Cc2ccccc2)C(C)C)cc1`, -1.3%.
To `O=C(CSc1nc(O)cc(=O)[nH]1)Nc1ccc2c(c1)CCC2` belongs 6.46%.
On to `CCC(C)c1c(O)nc(SCC(=O)Nc2ccccc2)[nH]c1=O` (centres undefined), for which the inhibition is -5.09%.
To `Nc1cc(=O)[nH]c(SCC(=O)Nc2ccc3c(c2)CCC3)n1` belongs 4.78%; to `CCCc1cc(=O)[nH]c(SCC(=O)Nc2ccc3c(c2)CCC3)n1`, 7.3%.
Turning to `CCN(CC)C(=O)C(=O)Nc1ccc(Oc2ccccc2)cc1`, the inhibition was 14.4%.
In the case of `COc1cc(CNCCCCO)ccc1OCc1ccccc1F` it was 0.63%; in that of `COc1cccc(CNCCc2c[nH]c3ccccc23)c1OCc1ccccc1`, 52.7%.
In the case of `CCNCc1ccc(OCc2ccccc2F)c(OC)c1` it was 6.78%; in that of `COc1cccc(CNCCc2c[nH]c3ccccc23)c1OCc1ccc(F)cc1`, 28.9%.
In the case of `O=C(NCCc1ccccc1)C1CC(=O)N(C2CCCCCC2)C1` (centres undefined) it was -3.62%.
As for `COC(=O)C1=C(c2ccccc2)C[C@@H]2CC[C@H]1N2C(=O)NCC1CC1`, the inhibition was -3.96%.
In the case of `COC(=O)c1ccc(COC(=O)c2cnccn2)cc1` it was 16.3%; in that of `O=C(OCc1ccc(Cl)cc1)c1cnccn1`, 13.5%; in that of `O=[N+]([O-])c1cccc(-c2noc(-c3cccs3)n2)c1`, 0.93%.
`O=C(NCc1n[nH]c(=S)n1Cc1ccccc1)c1ccc(Cl)cc1Cl`: the inhibition was 7.03%.
As for `COc1cccc(C2c3c(oc4ccccc4c3=O)C(=O)N2c2ccccn2)c1` (centres undefined), the inhibition was -5.48%.
In the case of `COc1cc(OC)c(S(=O)(=O)NCc2ccco2)cc1S(=O)(=O)NCc1ccco1` it was 1.4%; in that of `Cc1ccc(Cl)cc1NC(=O)COC(=O)c1ccc(N2CCCC2)c([N+](=O)[O-])c1`, -3.66%.
To `Cc1cccc(-n2cc(CN3CCN(Cc4nccn4C)CC3)c(-c3cccc(F)c3)n2)c1` belongs 27%; to `Cc1cccc(-n2cc(CN3CCN(c4ccccn4)CC3)c(-c3cccc(F)c3)n2)c1`, 15.4%.
In the case of `Cc1ccc(-c2nn(-c3cccc(F)c3)cc2CN(Cc2nccn2C)C(C)C)o1` it was 22.5%; in that of `CCN1CC(CN(C)Cc2cn(-c3cccc(C)c3)nc2-c2cccc(F)c2)CC1=O` (centres undefined), 15.3%; in that of `CCOC(=O)N1CCC(N(CCN(C)C)C(=S)Nc2cccc(OC)c2)CC1`, 10%.
On to `CCn1ccnc1CNC(=O)c1cc(COc2ccc(F)cc2F)on1`, for which the inhibition was 13.2%.
To `CCCn1nnc(NC(=O)c2ccc(-c3cccc(Cl)c3)o2)n1` belongs 0.76%.
Regarding `O=C(NC1=NCCS1)c1cc2ccccc2o1`, the inhibition is -1.2%.
On to `CC(=O)N1CCN(C(=S)c2ccc(-c3ccc(Cl)cc3)o2)CC1`, for which the inhibition is 4.85%.
To `COc1ccccc1NC(=S)NC(=O)c1ccc(-c2ccc(Cl)cc2)o1` belongs 79.3%; to `CCn1nnc(NC(=O)Cc2ccc(Cl)cc2)n1`, -0.3%.
With `CCc1nnc(NC(=O)c2ccc(-c3ccc(Cl)cc3)o2)s1`, the inhibition is 3.33%.
To `CCOC(=O)c1cc(CC)sc1N1C(=O)CC(Sc2ncccc2C(=O)O)C1=O` (centres undefined) belongs 2.89%; to `Cc1ccc(S(=O)(=O)N(C)C)cc1NC(=O)C1CCC1`, -2.34%.
In the case of `CCOc1ccc(N(CC(=O)Nc2c(C)cccc2C)S(=O)(=O)c2c(C)[nH]c(=O)[nH]c2=O)cc1` it was 7.56%.
Consider `CC(C)Cn1c(N2CCN(C(=O)c3cccs3)CC2)nc2ccccc21`, for which the inhibition was -13.3%.
To `CCn1c(N2CCN(C(=O)/C=C/c3ccccc3)CC2)nc2ccccc21` belongs 0.45%.
